Source: PubChem
In the library only some 7.5% were active in any assay of this set; here they are far more common.
Rab9 promoter act: Rab9 promoter activation; Huh7 Rab9 promoter-luciferase reporter, luminescence, 24 h; 2.8% of 320,000 active; AID 485297; Potency, µM (series often up to 9.22 µM), inactives show top-dose activation, negative = inhibition, usual class: activators; note: % of control where 0% means no effect; nearly all actives have a fitted effect of over 60% in size
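Huh7 cells stably carrying Rab9 promoter–luciferase reporter, plated 1500 cells/well, compound added after 2 h and incubated 24 h at 37 °C; luciferase luminescence then read after 10 min with detection reagent.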
NPC1 prom act: activators of NPC1 promoter; 2.4% of 320,000 active; Huh7 NPC1 promoter luciferase reporter, 24 h; AID 485313; Potency, µM (series often up to 9.22 µM), for inactives: top-dose activation, hits mostly activators; note: % of control where 0% means no effect; nearly all actives have a fitted effect of over 60% in size
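Quantitative HTS used a cell-based reporter: Huh7 cells stably bearing the NPC1 promoter upstream of luciferase were treated with compounds for 24 h, and promoter activation was read as luminescence.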
FLuc counter: firefly luciferase modulation, counter-screen for miR-21 project. P08659. purified FLuc, Km substrates, luminescence inhibition. Potency, µM (series often up to 57.5 µM), without a hit: top-dose activity change, negative = inhibition, usual class: inhibitors. 6.9% of 360,000 active. AID 588342;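 note: plate controls were vehicle for no effect and reference inhibitor for full effect; nearly all actives have a fitted effect of over 55% in size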
Target sequence (P08659 whole entry, looked up): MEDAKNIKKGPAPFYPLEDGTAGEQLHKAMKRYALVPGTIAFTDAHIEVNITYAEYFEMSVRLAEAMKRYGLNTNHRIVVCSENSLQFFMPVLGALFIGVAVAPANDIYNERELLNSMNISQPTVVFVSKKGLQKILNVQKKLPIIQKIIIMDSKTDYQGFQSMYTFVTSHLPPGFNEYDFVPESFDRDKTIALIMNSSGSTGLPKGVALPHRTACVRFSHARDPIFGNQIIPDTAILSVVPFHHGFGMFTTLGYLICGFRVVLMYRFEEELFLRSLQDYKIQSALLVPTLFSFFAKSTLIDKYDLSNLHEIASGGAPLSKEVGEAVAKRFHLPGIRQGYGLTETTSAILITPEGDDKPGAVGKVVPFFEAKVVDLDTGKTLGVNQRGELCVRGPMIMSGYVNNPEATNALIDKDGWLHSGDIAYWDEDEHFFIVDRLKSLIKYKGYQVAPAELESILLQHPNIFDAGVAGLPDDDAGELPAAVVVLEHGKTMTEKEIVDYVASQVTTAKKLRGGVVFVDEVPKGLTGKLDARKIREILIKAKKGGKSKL
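Purified P. pyralis luciferase (10nM final) with 10uM D-luciferin and 10uM ATP (Km levels) in 50mM Tris acetate pH 7.5, 10mM Mg acetate, 0.01% Tween-20, 0.05% BSA; qHTS 6-point titration, ~60 µM downward; luminescence read.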
ELG1 genotox: genotoxicity induction in ELG1-luciferase HEK293T cells | HEK293T ELG1-luciferase reporter, luminescence, 16 h | Potency, µM (titrated, usually from 46 µM), inactives show at the top dose activity change, positive = activation, usual class: activators | 1.3% of 330,000 active | AID 504466; note: % of control where 0% means no effect; nearly all actives have a fitted effect of over 60% in size
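ELG1-luciferase HEK293T cells, 2,000/well; compound pinned in; 16 hr, 37 °C, 5% CO2; ONE-Glo, 30 min RT; luminescence on CCD imager.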
SMN2 splice up: increases expression of the SMN2 splice variant; HEK293 SMN2-luciferase splicing reporter, luminescence, 30-36 h; 2.8% of 210,000 active; Potency, µM (series often up to 46.1 µM), without a hit: at the highest dose activity change, positive = activation, usual class: activators; note: % of control where 0% means no effect; nearly all actives have a fitted effect of over 55% in size
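HEK293 cells carry an SMN2 […]–luciferase reporter in which exon 7 inclusion puts luciferase in frame. Cells were plated 10-12 h before compound addition, then incubated 30-36 h at 37C. ONE-Glo luminescence was read; sodium butyrate at 4.5 mM final served as control.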
Luc counter: counter-screen: inhibitors of Kinase-Glo firefly luciferase | Q27757 | Kinase-Glo luciferase, ATP luminescence, 8 min | Potency, µM (series often up to 38.3 µM), for the others: top-dose activity change, negative = inhibition, usual class: inhibitors | 0.28% of 200,000 active | AID 1379; note: % is set by controls: 0 for no effect and ±100 for the full control effect; nearly all actives have a fitted effect of over 60% in size
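Light output from Kinase-Glo luciferase with luciferin and 10 uM ATP in 50 mM imidazole pH 7.2, KCl, MgCl2, Tween 20, BSA; compound pin-delivered, 8-min ambient incubation, then luminescence read.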
Numbers without * were called inactive; ? = inconclusive; / = no result given; ! = a repeat was not active; [ ] = another dose, or the depositor's remark. Calls come from the whole dose curve; as a rule, active = well fitted curve in the direction sought with a large enough effect; inconclusive = small, poorly fitted or top-dose-only effect, or another doubt; inactive = no such curve, though single readings can be large; an effect the other way counts as inactive or inconclusive. Potency is the fitted concentration of half-maximal effect.

SMILES | Rab9 promoter act | NPC1 prom act | FLuc counter | ELG1 genotox | SMN2 splice up | Luc counter
Cc1ccc(NC(=O)c2cncc(Br)c2)nc1 | ? | 3.2µM* | ? | ? | / | /
Cc1nn(-c2ccccc2)c(Cl)c1/C=N/NC(=O)c1ccnn1C | 2.8µM* | 1.4µM* | 2.7µM* | 15µM* | / | /
Cc1occc1C(=O)N/N=C/c1ccccc1[N+](=O)[O-] | 4µM* | 3.2µM* | 9.5µM* | ? | / | /
COc1ccc(OC)c(CCNC(=O)c2c3c(nc4ccccc24)C(=O)N(C2CCCCC2)C3)c1 | / | / | -9% | / | / | /
CN(c1nc(-c2ccc(Br)cc2)cs1)C1CCS(=O)(=O)C1 (configuration not stated) | ? | ? | 24µM* | 5% | 18% | -1%
N#CC1=C(N)Oc2c(oc(CO)cc2=O)C1c1ccsc1 (configuration not stated) | -3%[1.84 µM] | 3% | 0% | -3% | -5% | 3%
CC(=O)Cc1nsc(NC(=O)c2ccc(-c3cccc(C(F)(F)F)c3)o2)n1 | 1% | 0% | 9.5µM* | -3% | ? | 2%
COc1ccc(C2Nc3ccccc3C(=O)N2c2ccc(C)cc2)cc1Cn1cc([N+](=O)[O-])cn1 (configuration not stated) | 4µM* | 4µM* | ? | 12% | 20µM* | -8%
Cc1cccc(Nc2nnc(SCc3cn4ccsc4n3)s2)c1 | -1% | 1% | 17µM* | 3% | -9% | -9%
O=C(CSc1ccccc1)NC1=NCCS1 | -3% | 1% | 13µM* | 1% | / | /
O=C(Cc1ccccc1F)OCC(=O)N1CCc2ccccc21 | 0% | 1% | 6.7µM* | 8% | 4% | -2%
Clc1cnc(N/N=C/c2cccs2)c(Cl)c1 | 4µM* | 2.2µM* | 9.5µM* | ? | ? | -8%
CCOc1cccc2oc(-c3ccccc3Cl)cc(=O)c12 | / | / | / | / | / | -21%[39.9 µM]
CC(/C=C/c1ccco1)=N\NC(=O)c1cc(C)[nH]n1 | -4% | 4% | -2% | 13% | 15% | 1%
Cc1ccc(-n2ncc3c(Nc4ccc5c(c4)OCCO5)ncnc32)cc1Cl | / | / | -18% | / | / | /
O=C(O)c1cc(N/N=C/C=C/c2ccccc2[N+](=O)[O-])ccc1Cl | 3.5µM* | 1.4µM* | 19µM* | ? | / | /
O=C(CSc1ccc2c(c1)OCCO2)Nc1ccc2c(c1)OCO2 | 0% | -1% | ? | 0% | -7% | 19%
CNc1nnc(-c2cc3ccccc3oc2=O)s1 | 1.4µM* | 1.4µM* | 4.8µM* | 18µM* | 13µM* | ?
CC(=O)N1CCc2cc(Br)cc(S(=O)(=O)N3CCN(c4cc(C)ccc4C)CC3)c21 | / | / | -7% | / | 0% | /
CCN1C(=O)/C(=C/C=C2/CCCN2C)OC1=S | ? | 3.2µM* | ? | ? | / | -7%
Cc1ccc(C(=O)Nc2ccccc2Cl)cc1 | 1.6µM* | 3.2µM* | 6.7µM* | ? | / | /
C=CCNC(=O)c1onc(CSc2ccccc2C)c1C(=O)O | -6% | -2% | -16% | 1% | 1% | -4%
Cc1nc2c(sc3nc4c(cc32)COC(C)(C)C4)c(=O)n1Cc1ccccc1 | ? | 26% | 24µM* | ? | -36% | -2%
CC(=O)Nc1cccc(C(=O)OCC(=O)NC(=O)c2ccccc2)c1 | 0% | -1% | -13% | 2% | / | /
Cc1ccc(Cl)cc1-n1ncc2c(Nc3ccc4c(c3)OCCO4)ncnc21 | / | / | 11µM* | / | / | /
SMILES | Rab9 promoter act | NPC1 prom act | FLuc counter | ELG1 genotox | SMN2 splice up | Luc counter
COc1ccccc1CNC(=O)COC(=O)c1ccc(-n2cnnn2)cc1 | 4% | -3% | -1% | 6% | / | /
O=C(NOCc1ccccc1)c1ccc(Cl)cc1Cl | 0.4µM* | 0.56µM* | 1.3µM* | ? | / | /
O=c1[nH]nc(SCc2nc3ccccc3s2)n1C1CC1 | ? | 10% | 24µM* | 21µM* | ? | -4%
Cc1cc(/C(N)=N/OC(=O)c2ccccc2Cl)no1 | 0.5µM* | 1.1µM* | 1.7µM* | ? | / | /
O=C(NCCc1cccnc1)c1cc(COc2ccc(F)cc2F)on1 | -2% | 3% | -20% | -2% | / | /
Cc1ccccc1C(=O)Nc1ccc(NC(=O)c2cccs2)cc1 | / | / | ? | / | 3.5µM* | /
O=S(=O)(c1ccc(Br)c2ccccc12)N1CCCC1 | -4% | -6% | -2% | 0% | / | /
CCc1cccc(NC(=O)C(Cc2ccccc2)NS(=O)(=O)c2ccc3c(c2)c(=O)n(C)c(=O)n3C)c1 (configuration not stated) | / | / | -12% | / | 21% | /
CC(=O)Nc1ccc(C(=O)OCC(=O)c2cccc([N+](=O)[O-])c2)cc1 | -7% | 2% | 1% | 1% | -4% | 3%
CCn1c(=NC(=O)c2ccc3c(c2)OCCO3)sc2c(C)ccc(OC)c21 | / | / | 1.9µM* | / | / | /
O=C(CSc1nnc(-c2ccccc2F)o1)N1CCc2ccccc21 | / | / | 1% | / | 2% | /
O=C(N/N=C/c1ccccn1)c1ccc(N/N=C/c2ccccn2)cc1 | 2.2µM* | 23% | 2.4µM* | -3% | 14µM* | -6%
O=C(CCC1N=C2c3ccccc3N=C(SCC(=O)Nc3ccc(F)cc3)N2C1=O)NCc1cccs1 (configuration not stated) | / | / | -8% | / | / | /
O=C(NCc1ccncc1)c1ccc2nc(Cc3ccccc3F)oc2c1 | 11% | -4% | -4% | -8% | / | /
Cc1nccc(-c2sc(-c3cccs3)nc2C)n1 | ? | -3% | 15µM* | ? | / | /
CSc1nc2ccc(NC(=O)CSc3nnc(N)s3)cc2s1 | 15% | 9% | 21µM* | ? | 9% | -3%
COc1ccc2c(c1)NC(c1ccc(Cl)cc1)=NC(c1cccs1)=N2 | / | / | ? | / | 6% | /
C(=N\Nc1nc2ccccc2s1)/c1ccccn1 | -28% | -6% | 0.076µM* | ? | / | /
CCCCN(C)c1nc2c(S(=O)(=O)c3ccc(CC)cc3)nnn2c2ccc(Cl)cc12 | / | / | 3% | / | ? | /
COc1cccc(/C=C2\Oc3cc(OC(=O)N4CCOCC4)ccc3C2=O)c1 | 22% | 20% | 6µM* | 5% | / | /
